Results filed as inconclusive are left out. Where a call stands in place of a potency, no number is given. A number with no mark means an inactive call. The source made the active and inactive calls. Calls come from the whole dose curve; as a rule, active = well fitted curve in the direction sought with a large enough effect; inconclusive = small, poorly fitted or top-dose-only effect, or another doubt; inactive = no such curve, though single readings can be large; an effect the other way counts as inactive or inconclusive. Where a SMILES comes first, the peptide text is derived from it. [ ]: non-standard residue; d: D form. ξ: configuration not given here. ξPhe(βξ-Me) = CC(c1ccccc1)C(N)C(=O)O; 2Abz = Nc1ccccc1C(=O)O; GABA = NCCCC(=O)O
What was measured:
[1] = P-glycoprotein substrates identified in KB-3-1 adenocarcinoma cell line, qHTS therapeutic library screen (AID 1346986); note: nearly all actives have a fitted effect of over 60% in size
Method in brief: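 Cells seeded 500/well in DMEM/10% FCS; compounds pinned in dose-response; 72 h incubation; CellTiter-Glo added, 5 min, luminescence. KB-8-5-11 run ±tariquidar to test reversal of P-gp resistance.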

[2] = P-glycoprotein substrates identified in KB-8-5-11 adenocarcinoma cell line, qHTS therapeutic library screen (AID 1346987); note: nearly all actives have a fitted effect of over 65% in size; for activity change, negative = cytotoxicity: series mostly up to about 44 µM
Method in brief: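 KB-8-5-11, a colchicine-selected P-gp-overexpressing KB-3-1 subline, was grown without colchicine for the assay. Cells were seeded at 500 cells/well, dosed in concentration-response and incubated 72 h at 37 degree C, 5% CO2. Viability was read by CellTiter-Glo luminescence.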

Structure (SMILES) | Potency [1] | Potency [2] | outcome [1] | activity change, negative = cytotoxicity [2]
COc1ccc2c3c1O[C@H]1C[C@@H](O)C=C[C@@]31CCN(C)C2 | inactive | inactive | – | –
C[C@@H]1O[C@@H](O[C@H]2[C@H](OC(=O)[C@]34CCC(C)(C)C[C@H]3C3=CCC5[C@@]6(C)C[C@H](O)[C@H](O[C@@H]7O[C@H](CO[C@@H]8OC[C@H](O)[C@H](O)[C@H]8O)[C@@H](O)[C@H](O)[C@H]7O)C(C)(C)C6CC[C@@]5(C)[C@]3(C)C[C@H]4O)OC[C@@H](O)[C@@H]2O)[C@H](O)[C@H](O[C@@H]2OC[C@](O)(CO)[C@H]2O)[C@H]1O[C@@H]1OC[C@H](O)[C@H](O[C@@H]2OC[C@@H](O)[C@H](O)[C@H]2O)[C@H]1O (some centres not stated) | – | – | inactive [at 9.29 µM] | 7.52% [at 9.29 µM]
C/C(=C\CCC(C)(O)c1ccc(C)cc1)C(=O)O (configuration not stated) | inactive | inactive | – | –
C/C(=C\CCC(C(=O)O)C1CCC2(C)C3=C(CCC12C)C1(C)CCC(=O)C(C)(C)C1CC3)C(=O)O (configuration not stated) | inactive | inactive | – | –
COC(=O)C1C(c2ccc(O)cc2)C(C(=O)OC)C1c1ccc(O)cc1 (configuration not stated) | inactive | inactive | – | –
COc1cc([C@H]2OC[C@]3(OC(C)=O)[C@@H](c4ccc(O[C@@H]5O[C@H](CO)[C@@H](O)[C@H](O)[C@H]5O)c(OC)c4)OC[C@H]23)ccc1O | inactive | inactive | – | –
CC[C@H](/C=C/[C@@H](C)[C@H]1CC[C@H]2[C@@H]3CC=C4C[C@@H](O)CC[C@]4(C)[C@H]3CC[C@]12C)C(C)C | – | – | inactive [at 5.11 µM] | 0.93% [at 5.11 µM]
CCC(C)C1NC(=O)C2CCCN2C(=O)C(C(C)C)NC(=O)c2ccccc2NC(=O)C(Cc2ccc(O)cc2)NC(=O)C(C)NC(=O)C(C(C)O)NC1=O (configuration not stated) (cyclo([2Abz]VPITAY); configuration not given here) | inactive | inactive | – | –
COc1ncc(-c2ccc3c(Nc4cc(Oc5cc(F)cc(F)c5)cc(C(=O)O)c4)c(S(=O)(=O)NC4CC4)cnc3c2)c(OC)n1 | inactive | inactive | – | –
COCCN(C)Cc1ccc2nc3sc(C(=O)N(C)C4CCCCC4)cn3c2c1 | inactive | inactive | – | –
Cc1cc(O)cc(Oc2cc(C)c(C(=O)O)c(O)c2)c1 | inactive | inactive | – | –
C=C1[C@H]2[C@H](O[C@@H]3O[C@H](COC(=O)/C=C/c4cc(OC)c(O)c(OC)c4)[C@@H](O)[C@H](O)[C@H]3O)OC=C(C(=O)O)[C@H]2C[C@@H]1O | inactive | inactive | – | –
CC1=CC(=O)CC(C)(CO[C@@H]2O[C@H](CO)[C@@H](O)[C@H](O)[C@H]2O)C1(O)/C=C/C(C)=C/C(=O)O (some centres not stated) | inactive | inactive | – | –
O=C1Nc2ccc(O)cc2O[C@H]1O[C@@H]1O[C@H](CO)[C@@H](O)[C@H](O)[C@H]1O | inactive | inactive | – | –
O=C(O[C@@H]1O[C@H](CO)[C@@H](O)[C@H](O)[C@H]1O)c1c(O)cc(O)cc1/C=C/c1ccccc1 | inactive | inactive | – | –
C[C@@H]1O[C@@H](O[C@H]2[C@H](O[C@H]3[C@H](O[C@H]4CC[C@@]5(C)C(CC[C@]6(C)C5CC=C5[C@@H]7CC(C)(C(=O)O)C[C@@H](O)[C@]7(C)CC[C@]56C)[C@@]4(C)CO)O[C@H](C(=O)O)[C@@H](O)[C@@H]3O)O[C@H](CO)[C@H](O)[C@@H]2O)[C@H](O)[C@H](O)[C@H]1O (some centres not stated) | – | – | inactive [at 9.29 µM] | 7.09% [at 9.29 µM]
O=C(O[C@H]1[C@@H]2C[C@@H]3OC[C@@](O)([C@H]2[C@H](O[C@@H]2O[C@H](CO)[C@@H](O)[C@H](O)[C@H]2O)O3)[C@@H]1O)c1ccccc1 | inactive | inactive | – | –
C=C1C(O[C@@H]2O[C@H](CO)[C@@H](O)[C@H](O)[C@@H]2O)CC2C(C)(C)C(O)CCC2(C)C1CC/C(C)=C\CO (some centres not stated) | inactive | inactive | – | –
COC1CC(OC2CCC3(C)C(=CCC4C3CCC3(C)C(C(C)O)CCC43O)C2)OC(C)C1OC1OC(C)C(OC2OC(COC3OC(COC4OC(CO)C(O)C(O)C4O)C(O)C(O)C3O)C(O)C(O)C2O)C(OC)C1O (configuration not stated) | – | – | inactive [at 9.29 µM] | 4.62% [at 9.29 µM]
CC(C)CC1NC(=O)C(C(C)c2ccccc2)NC(=O)C(C(C)C)NC(=O)C(C)NC(=O)CCCNC(=O)C(Cc2c[nH]c3ccccc23)NC(=O)C(C)NC1=O (stereo not drawn) (cyclo([GABA]AV[ξPhe(βξ-Me)]LAW); configuration not given here) | inactive | inactive | – | –
CC(C)(C)NCC(O)COc1cccc2c1CCCC2=O (configuration not stated) | inactive | inactive | – | –
Cc1ncc([N+](=O)[O-])n1CC(O)CN1CCOCC1 (configuration not stated) | inactive | inactive | – | –
Cc1onc(-c2ccccc2)c1C(=O)N[C@@H]1C(=O)N2[C@@H]1SC(C)(C)[C@@H]2C(=O)O | inactive | inactive | – | –
CC(/C=C/[C@]1(O)[C@@]2(C)CO[C@@]1(C)C[C@@H](O)C2)=C\C(=O)O[C@@H]1O[C@H](CO)[C@@H](O)[C@H](O)[C@H]1O | inactive | inactive | – | –
COc1c(OC2OC(CO)C(O)C(O)C2O)ccc(O)c1C(=O)OCc1ccccc1O[C@@H]1O[C@H](CO)[C@@H](O)[C@H](O)[C@H]1O (some centres not stated) | inactive | inactive | – | –
C[C@@H]1C[C@H](O)/C=C/[C@H](O)[C@@H](O)CC(=O)O1 | inactive | inactive | – | –

— PubChem BioAssay (NCATS)
